Compounds with a hit are over-represented: about 5.7% of the library has one in this group of screens.
KB-V1 MDR tox = kills drug-selected multidrug resistant KB-V1 cells | Potency, µM (top dose mostly 46.1 µM), usual class: cytotoxic | 3.4% of 400,000 active | KB-V1 MDR cells viability, CellTiter-Glo, 72 h | AID 1347076; further: nearly all actives have a fitted effect of over 60% in size
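qHTS viability screen in drug-selected KB-V1 MDR cells: 72 h compound treatment at 37 degrees C, ATP luminescence end point.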
HT1080-NT tox = kills 2HG-producing HT-1080-NT fibrosarcoma cells; HT-1080-NT fibrosarcoma viability, CellTiter-Glo ATP luminescence, 48 h; Potency, µM (top dose mostly 46.1 µM), hits mostly cytotoxic; 1.6% of 360,000 active; AID 686970;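 further: NT is the 2HG producing partner of a matched IDH1 knockdown line; nearly all actives have a fitted effect of over 55% in size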
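HT-1080-NT; 750 cells/well; 5% FBS RPMI; 48 h compound, 37 degrees C; CellTiter-Glo luminescence; curve fitting and curve-class assignment.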
HT1080 IDH1KD tx = toxicity to HT-1080 IDH1 knockdown cells (counter line); HT-1080 IDH1 knockdown viability, ATP luminescence, 48 h; Potency, µM (highest dose often 46.1 µM), most hits filed as cytotoxic; 2% of 360,000 active; AID 686971
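CellTiter-Glo luminescence after 48 h compound exposure at 37 degrees C of IDH1-knockdown HT-1080 cells in 5% FBS RPMI. %Activity scaled between DMSO wells and cell-free media wells, with curves fitted and assigned curve classes.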
KB-3-1 cytotox = kills parental KB-3-1 adenocarcinoma cells | KB-3-1 viability, CellTiter-Glo ATP luminescence, 72 h | Potency, µM (highest dose often 46.1 µM), hits mostly cytotoxic | 1.4% of 400,000 active | AID 1347075; further: nearly all actives have a fitted effect of over 60% in size
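Here the drug-naive KB-3-1 line serves as comparator for MDR sub-line selectivity; cells received compound titrations, 72 h at 37 °C, then CellTiter-Glo readout.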
Of the large screens only hits and unclear results are named; the others gave an inactive call. The call rests on the fitted dose curve; in most records, active means well fitted curve in the direction sought with a large enough effect; inconclusive means small, poorly fitted or top-dose-only effect, or another doubt; inactive means no such curve, though single readings can be large; an effect the other way counts as inactive or inconclusive.

COc1ccc(NC(=O)c2cc3nc(-c4ccc(C)c(C)c4)cc(C(F)(F)F)n3n2)cc1	none (no result: HT1080-NT tox, HT1080 IDH1KD tx)
CC1CCN(C(C(=O)NC2CCCCC2)c2cc3c(cc2[N+](=O)[O-])OCO3)CC1 (configuration not stated)	KB-V1 MDR tox inconclusive
COc1cccc(-c2oc3c(c2C#CC2(N)CCCCC2)C(O)CCC3)c1 (configuration not stated)	KB-V1 MDR tox inconclusive, HT1080-NT tox 16µM, HT1080 IDH1KD tx inconclusive, KB-3-1 cytotox inconclusive
Cc1nc(/C(N)=N/OC(=O)c2c(-c3ccccc3Cl)noc2C)cs1	HT1080-NT tox inconclusive, HT1080 IDH1KD tx inconclusive
Cc1c(C#N)c(N)nc2c3c(sc12)NC(=O)CC3c1ccc(Cl)cc1 (configuration not stated)	KB-V1 MDR tox inconclusive, HT1080-NT tox 21µM, HT1080 IDH1KD tx 16µM
CC(=O)Nc1ccc(S(=O)(=O)NCC2CCC(C(=O)NCCc3ccc(C)cc3)CC2)cc1 (configuration not stated)	none (no result: HT1080-NT tox, HT1080 IDH1KD tx)
CCOC(=O)[C@]12Cc3c(cc(OC)c(OC)c3OC)[C@H]1N(C1CCCCC1)C(=O)c1cc(OC)ccc12	KB-V1 MDR tox 4.6µM, HT1080-NT tox 12µM, HT1080 IDH1KD tx 12µM, KB-3-1 cytotox 3.3µM
CN1CCN(C(=S)NC(=O)/C=C/c2cccs2)CC1	none
O=S(=O)(c1ccc(F)cc1F)N1CCN(c2nc(-c3cccs3)nc3ccccc23)CC1	none (no result: KB-V1 MDR tox, KB-3-1 cytotox)
COC(=O)c1c(SC)nc2ccccc2c1OCc1ccc(C)cc1C	none (no result: HT1080-NT tox, HT1080 IDH1KD tx)
CCCCOP(=O)(OCCCC)C1(NS(=O)(=O)c2ccccc2)C=CC(=O)c2ccccc21 (configuration not stated)	KB-V1 MDR tox inconclusive, HT1080-NT tox 21µM, HT1080 IDH1KD tx 23µM, KB-3-1 cytotox inconclusive
CCOC(=O)c1cc(C)sc1/N=C/C1C(=O)CCCC1=O	none
O=C(NCCc1nc2ccccc2n1CCCOc1ccccc1Cl)C1CCCCC1	none (no result: HT1080-NT tox, HT1080 IDH1KD tx)
Cc1ccc(CSc2nnc(-c3cccc(S(=O)(=O)N4CCOCC4)c3)n2CC(C)C)cc1	KB-V1 MDR tox 4.6µM, KB-3-1 cytotox 23µM
Cc1cccc(C)c1NC(=O)CCCSc1nnc(-c2ccc(F)cc2)n1-c1ccccc1	KB-V1 MDR tox 2.31µM, KB-3-1 cytotox 16.4µM
Cc1ccc(NC(=O)C(C)Oc2ccccc2)cc1S(=O)(=O)N1CCCCCC1 (configuration not stated)	none
Cc1ccc2oc(=O)c3cc(C(=O)N(Cc4ccccc4)C(C)C)sc3c2c1	none (no result: HT1080-NT tox, HT1080 IDH1KD tx)
CCOc1ccccc1C(=O)N1CCc2cc(OC)c(OC)cc2C1COc1ccc2c(C)cc(=O)oc2c1 (configuration not stated)	none (no result: HT1080-NT tox, HT1080 IDH1KD tx)
O=C1/C(=C/c2ccccn2)COc2ccccc21	none
c1ccc(C(CN2CCOCC2)c2ccccc2)cc1	KB-V1 MDR tox inconclusive
COc1ccc(C2CC(c3ccccc3)=NN2C(=O)COC(=O)c2cccc(S(=O)(=O)N3CCOCC3)c2)cc1 (configuration not stated)	none
NC(=O)C1CCN(Cc2nc3cc(Cl)ccc3c(=O)[nH]2)CC1	HT1080-NT tox 21µM, HT1080 IDH1KD tx 18µM, KB-3-1 cytotox inconclusive
Clc1ccc(CSc2nncn2-c2ccccn2)cc1	none
Cc1cc(SCC#N)n2nc(C)c(-c3ccc(Cl)cc3)c2n1	HT1080-NT tox inconclusive, HT1080 IDH1KD tx 8.91µM
CC1CCN(C(=O)CCCOc2cc(=O)n(C)c3ccccc23)CC1	KB-V1 MDR tox inconclusive
CCCCOC(=O)c1ccc(NC(=O)CSc2nc3c(c(=O)[nH]2)CCCC3)cc1	none (no result: HT1080-NT tox, HT1080 IDH1KD tx)
CCCC(=NCCc1c(C)[nH]c2ccccc12)C1=C(O)CC(c2ccccc2)CC1=O (configuration not stated)	KB-V1 MDR tox 5.2µM, HT1080-NT tox inconclusive, HT1080 IDH1KD tx 4.6µM, KB-3-1 cytotox 7.3µM
COc1ccc2c(c1)C(=O)C(=O)N2CC1COc2ccccc2O1 (configuration not stated)	KB-V1 MDR tox inconclusive, HT1080-NT tox inconclusive, KB-3-1 cytotox 15µM
COc1ccc(Br)cc1C1NC(c2ccc3c(c2)OCO3)=CC(c2ccccc2O)N1 (configuration not stated)	KB-V1 MDR tox inconclusive (no result: HT1080-NT tox, HT1080 IDH1KD tx)
COc1ccc(OC)c(CCNC(=O)c2cc3cccc4c3n2CC(C)S4)c1 (configuration not stated)	none (no result: HT1080-NT tox, HT1080 IDH1KD tx)
CC(C)c1nc(N2CCN(C(=O)c3ccco3)CC2)c(C#N)c2c1COC(C)(C)C2	KB-V1 MDR tox 18.4µM, HT1080-NT tox inconclusive, HT1080 IDH1KD tx inconclusive, KB-3-1 cytotox inconclusive
CCN(CC)S(=O)(=O)c1ccc(N/N=C/c2cc(OC)ccc2O)nc1	KB-V1 MDR tox inconclusive, HT1080-NT tox 8.2µM, HT1080 IDH1KD tx 4.6µM, KB-3-1 cytotox inconclusive
CCn1c2ccccc2c2cc(NC(=O)c3cccc([N+](=O)[O-])c3C)ccc21	KB-V1 MDR tox inconclusive, HT1080-NT tox 23.1µM, HT1080 IDH1KD tx 13µM, KB-3-1 cytotox inconclusive
CCn1cc[n+](C)c1P(c1ccccc1)c1ccccc1	KB-3-1 cytotox 7.31µM
